Sampled rows, rich in hits. Any-hit rate of the full collection: about 8.2%.
KB-V1 cytotox – qHTS assay for MDR1-selective chemotherapeutics: Primary screen using the drug-selected MDR subline cells KB-V1. KB-V1 MDR cells viability, CellTiter-Glo, 72 h. Potency, µM (highest dose often 46.1 µM), actives largely listed as cytotoxic. 400,000 compounds, 3.4% hits; also: % is scaled to controls: 0 for no effect and ±100 for the full control effect; nearly all actives have a fitted effect of over 60% in size
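Readout: CellTiter-Glo luminescence, 10 min after addition. Cells: KB-V1 MDR subline, 72 h at 37 degrees C with compound. Analysis: corrected, normalized data fitted to concentration-effect curves.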
ELG1 DNA repair – qHTS screen for small molecules that inhibit ELG1-dependent DNA repair in human embryonic kidney (HEK293T) cells expressing luciferase-tagged ELG1; HEK293T ELG1-luciferase reporter, luminescence, 16 h; DNA damage induced by 5-fluorouridine; Potency, µM (series often up to 46.1 µM), without a hit: top-dose activity change, negative = inhibition, hits mostly inhibitors; 330,000 compounds, 2.3% hits; also: % is scaled to controls: 0 for no effect and ±100 for the full control effect; nearly all actives have a fitted effect of over 55% in size
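In this reporter screen, reduction of luminescence relative to DMSO vehicle indicated activity. Compounds and 5-fluorouridine were added together to 2,000 cells per well, incubated for 16 hr at 37 °C, then developed with ONE-Glo.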
SW480 rerep – A quantitative high throughput screen for small molecules that induce DNA re-replication in SW480 colon adenocarcinoma cells; SW480 DNA re-replication, Hoechst DNA content imaging, 48 h; Potency, µM (doses to about 46.1 µM), without a hit: top-dose re-replication activation, usual class: activators; 340,000 compounds, 1.8% hits; also: % of control where 0% means no effect; nearly all actives have a fitted effect of over 55% in size
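First, 250 cells per well were seeded. Next, compound or vehicle (23 nL) was pinned in, plates sat 48 hr at 37 C. Finally Hoechst was added for 40 min before fluorescence scanning.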
KB-3-1 tox – qHTS assay for MDR1-selective chemotherapeutics: Primary screen using the parental adenocarcinoma cell KB-3-1. KB-3-1 viability, CellTiter-Glo ATP luminescence, 72 h. Potency, µM (doses to about 46.1 µM), actives largely listed as cytotoxic. 400,000 compounds, 1.4% hits. AID 1347075, 2019; also: % is scaled to controls: 0 for no effect and ±100 for the full control effect; nearly all actives have a fitted effect of over 60% in size
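Here the drug-naive KB-3-1 line serves as comparator for MDR sub-line selectivity; cells received compound titrations, 72 h at 37 °C, then CellTiter-Glo readout.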
MCF10A rerep – A quantitative high throughput screen for small molecules that induce DNA re-replication in MCF 10a normal breast cells; MCF 10A DNA re-replication, Hoechst nuclear intensity, 48 h; Potency, µM (highest dose often 46.1 µM), without a hit: at the top dose activity, positive = re-replication, actives largely listed as activators; 350,000 compounds, 2.9% hits; AID 624296, 2012; also: % of control where 0% means no effect; nearly all actives have a fitted effect of over 50% in size
* marks the source's active call; other numbers are inactive results; i = inactive; ? = inconclusive; . = not tested or not shown; [ ] = dose if it differs, or a comment. Calls follow the shape of the dose curve; as a rule, active = well fitted curve in the direction sought with a large enough effect; inconclusive = small, poorly fitted or top-dose-only effect, or another doubt; inactive = no such curve, though single readings can be large; an effect the other way counts as inactive or inconclusive. Potency is read from the fitted curve at half-maximal effect.

SMILES | KB-V1 cytotox | ELG1 DNA repair | SW480 rerep | KB-3-1 tox | MCF10A rerep
CC1(c2ccc(Cl)cc2)NC(=O)N(CC(=O)Nc2cccnc2Cl)C1=O (centres undefined) | i | 1% | -7% | i | ?
Cc1csc(NC(=O)c2nc(-c3ccccc3)n(-c3ccccc3)n2)n1 | 10µM* | 15µM* | -5% | ? | 7%
Cc1nn(-c2ccccc2)c2[nH]c(=O)c(CNc3ccc4c(c3)OCCO4)cc12 | i | 21% | 22% | i | ?
COc1ccc(CCN(C(=O)C(F)(F)F)C(C(=O)NC2CCCCC2)c2ccc(C)s2)cc1OC (centres undefined) | i | -4% | 11% | i | 2%
CCC(NC(=O)c1ccccc1O)c1ccccc1 (centres undefined) | 16µM* | -10% | -2% | i | -2%
COc1ccc(-c2noc(-c3cccnc3NCc3ccco3)n2)cc1 | i | . | . | i | .
O=c1cc(N2CCCCC2)c(-c2ccccc2)nn1Cc1ccc(Cl)cc1 | ? | ? | ? | ? | 16µM*
COc1ccc(C(C#N)=Cc2ccccc2OC)cc1 | 8.2µM* | . | . | 16µM* | .
O=S(=O)(c1ccc(N2CCN(S(=O)(=O)c3ccccc3)CC2)nc1)N1CCCC1 | i | ? | -3% | i | 5%
Cc1nc(C)c(-c2csc(NCc3ccco3)n2)s1 | ? | ? | 8% | i | 4%
CC(C)c1ccc(/C=C/C(=O)NC(=S)NN2CCOCC2)cc1 | i | ? | ? | i | 3%
Cc1c(C(=O)NN2CCCCC2)nn(-c2ccc(Cl)cc2Cl)c1-c1ccc(Cl)cc1 | . | . | 4% | . | 13µM*
O=C(NCc1ccccc1)c1cc(C2CCCCN2C(=O)c2cccs2)on1 (centres undefined) | i | . | . | i | .
COc1cccc(S(=O)(=O)NCC(=O)Nc2ccc(C(C)(C)C)cc2)c1 | 16µM* | -22% | -5% | i | 1%
Cc1ccccc1NS(=O)(=O)c1ccc(C(=O)N2CCCC2)cc1 | 21µM* | 8% | -5% | i | 3%
O=C(c1ccccc1)c1nn(-c2ccc(Cl)cc2)cc1C(=O)c1cc2ccccc2oc1=O | 7.3µM* | ? | 5% | ? | ?
O=C1CC(c2ccccc2)CC(O)=C1C=NC1CCCCC1 (centres undefined) | 6.5µM* | 18% | 8% | i | -2%
CC(=O)c1c(C)[nH]c(C(=O)NNC(=O)c2ccc(Br)cc2)c1C | i | 12% | -2% | i | 0%
CCN(CC)c1ccc2nc3ccccc3[n+](CC)c2c1 | 9.2µM* | 3.7µM* | 3.7µM* | 3.7µM* | 12µM*
C=Cc1ccc(CSc2nc(-c3ccccc3C)nc3c2Cc2c(CO)cnc(C)c2O3)cc1 | i | . | . | i | .
O=C(Nc1ccccc1Br)N1CCC(CN2CCCC2)CC1 | i | . | . | i | .
Cc1cccc(C)c1NC(=O)CN(C)C(C)C(=O)Nc1ccccc1-c1ccccc1 (centres undefined) | i | 0% | -6% | i | 5%
COc1cc(OC)cc(-c2cc3nc(C)c(CCC(=O)NCc4ccccc4)c(C)n3n2)c1 | i | 21µM* | ? | i | -5%
CCSc1oc(-c2ccco2)nc1S(=O)(=O)c1ccc(Br)cc1 | i | . | . | i | .
Cn1c(=O)n(C)c2cc([N+](=O)[O-])c(N3CCN(S(=O)(=O)c4ccc5ccccc5c4)CC3)cc21 | ? | -15% | 3% | i | -7%

Screening results deposited in PubChem BioAssay by National Center for Advancing Translational Sciences (NCATS).
